In PubChem BioAssay (EPA / NIEHS):
Inconclusive results are not listed. Calls of active or inactive are those of the source. Rule for the calls: active = hit-call score of the fitted dose curve at least 0.9, where 1 is the maximum; inconclusive = response in the unintended direction; inactive = score below 0.9.

Molecular target: PGR (gene 5241) (UniProt P06401)
Assay: TOX21_PR_LUC_Followup_Antagonist: Tox21 HEK293 Progesterone Receptor (PR) Antagonism Luciferase Follow-Up Assay (AID 2283938);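 note: curve fitted upward as signal gain over DMSO baseline despite antagonist label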
Outline: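 HEK293-PR-A-luc cells, 3,000/well, preincubated 5 h at 37C before compound addition in DMSO; 16 h compound exposure at 37C. ONE-Glo luciferase luminescence read after 30 min at room temperature, fitted relative to DMSO baseline.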

PGR (gene 5241), sequence (P06401 whole entry, looked up): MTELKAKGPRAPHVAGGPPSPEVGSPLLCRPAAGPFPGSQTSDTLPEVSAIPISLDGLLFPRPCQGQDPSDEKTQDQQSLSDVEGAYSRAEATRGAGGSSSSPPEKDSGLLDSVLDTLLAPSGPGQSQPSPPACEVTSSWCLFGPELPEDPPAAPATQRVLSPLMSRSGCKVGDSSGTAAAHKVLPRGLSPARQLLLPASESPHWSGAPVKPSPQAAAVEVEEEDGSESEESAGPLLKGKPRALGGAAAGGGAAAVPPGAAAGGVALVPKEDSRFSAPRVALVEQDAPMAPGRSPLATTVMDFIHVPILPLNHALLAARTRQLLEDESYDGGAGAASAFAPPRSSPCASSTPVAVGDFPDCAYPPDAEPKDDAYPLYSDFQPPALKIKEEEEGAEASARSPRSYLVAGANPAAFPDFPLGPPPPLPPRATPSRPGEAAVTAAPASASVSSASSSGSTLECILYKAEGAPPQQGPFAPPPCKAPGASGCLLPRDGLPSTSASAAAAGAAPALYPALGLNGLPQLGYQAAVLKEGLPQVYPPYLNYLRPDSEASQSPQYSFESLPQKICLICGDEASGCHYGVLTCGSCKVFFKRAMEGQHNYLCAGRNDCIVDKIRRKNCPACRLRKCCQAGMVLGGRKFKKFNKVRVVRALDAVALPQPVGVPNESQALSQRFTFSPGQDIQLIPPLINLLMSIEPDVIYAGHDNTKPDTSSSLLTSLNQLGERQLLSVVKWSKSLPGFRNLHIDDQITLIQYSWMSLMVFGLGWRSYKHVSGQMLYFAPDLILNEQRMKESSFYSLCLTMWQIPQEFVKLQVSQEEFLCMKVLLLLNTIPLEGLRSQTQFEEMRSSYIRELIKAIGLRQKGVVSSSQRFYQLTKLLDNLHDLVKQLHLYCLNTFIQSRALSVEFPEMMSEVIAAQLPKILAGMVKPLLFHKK

Q: Which AC50 does the source give for `CCCOC(=O)c1c(Cl)c(Cl)c(Cl)c(Cl)c1C(=O)OCCC` here?
A: Its AC50 is 21.2 µM (active).

Q: For `O=C(Nc1ccc2c(c1)Cc1ccccc1-2)C(F)(F)F`, which AC50 is on record?
A: Its AC50 is 62.9 µM (active).

Q: How did the AC50 turn out when `CCOC(=O)C(C#N)=C(c1ccccc1)c1ccccc1` was run?
A: The AC50 was 23 µM (active).

Q: With `N#Cc1ccc(CC(=O)c2cccc(C(F)(F)F)c2)cc1` as the molecule, how does the AC50 read?
A: The AC50 was 32 µM (active).

Q: `C=C1CC[C@H](O)C/C1=C/C=C1\CCC[C@]2(C)[C@@H]([C@H](C)/C=C/[C@H](C)C(C)C)CC[C@@H]12` was tested. Which outcome did it give?
A: Its outcome is “inactive”.

Molecular target: Thyroid hormone receptor alpha (Rattus norvegicus) + Thyroid hormone receptor beta (Rattus norvegicus) (UniProt P18113+P63059)
Assay: TOX21_TR_LUC_GH3_Agonist_Followup: Tox21 GH3 Thyroid Hormone Receptor Agonism Luciferase Follow-Up Assay (AID 2283939)
Outline: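 Rat GH3 cells (1,500/well) in serum-free assay medium, treated with 15-point series, 92 uM to 5 nM final, for 24 h at 37C. Luciferase via ONE-Glo luminescence; gain of signal fitted against DMSO, T3 positive control.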

Thyroid hormone receptor alpha (Rattus norvegicus) + Thyroid hormone receptor beta (Rattus norvegicus), sequence (P63059 whole entry, looked up): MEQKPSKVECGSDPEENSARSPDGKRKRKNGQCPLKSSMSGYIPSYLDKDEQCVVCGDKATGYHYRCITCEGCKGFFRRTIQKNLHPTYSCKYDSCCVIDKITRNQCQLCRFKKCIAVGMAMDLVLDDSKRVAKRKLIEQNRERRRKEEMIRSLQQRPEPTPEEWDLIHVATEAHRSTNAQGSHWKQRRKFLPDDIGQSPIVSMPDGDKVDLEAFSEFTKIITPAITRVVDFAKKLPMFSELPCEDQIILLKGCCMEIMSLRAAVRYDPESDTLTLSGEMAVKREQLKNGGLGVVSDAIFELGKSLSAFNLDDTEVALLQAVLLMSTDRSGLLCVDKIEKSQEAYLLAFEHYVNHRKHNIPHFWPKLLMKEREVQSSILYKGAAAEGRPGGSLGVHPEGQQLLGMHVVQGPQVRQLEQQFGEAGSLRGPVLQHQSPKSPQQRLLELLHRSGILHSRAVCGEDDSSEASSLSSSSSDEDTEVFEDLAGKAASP
Thyroid hormone receptor alpha (Rattus norvegicus) + Thyroid hormone receptor beta (Rattus norvegicus), sequence (P18113 whole entry, looked up): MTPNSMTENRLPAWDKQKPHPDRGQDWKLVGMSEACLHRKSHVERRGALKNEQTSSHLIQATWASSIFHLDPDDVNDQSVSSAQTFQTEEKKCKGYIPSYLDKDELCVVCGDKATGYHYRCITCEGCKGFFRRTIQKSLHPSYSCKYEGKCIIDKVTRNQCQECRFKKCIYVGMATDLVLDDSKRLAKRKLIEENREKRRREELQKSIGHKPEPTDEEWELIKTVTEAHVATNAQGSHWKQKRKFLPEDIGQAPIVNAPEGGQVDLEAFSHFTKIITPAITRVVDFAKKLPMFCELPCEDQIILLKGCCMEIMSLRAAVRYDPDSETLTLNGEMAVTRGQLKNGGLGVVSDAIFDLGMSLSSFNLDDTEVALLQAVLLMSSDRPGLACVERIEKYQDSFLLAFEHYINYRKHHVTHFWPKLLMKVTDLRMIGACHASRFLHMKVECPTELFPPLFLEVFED

Q: Which outcome does the source give for `O=Cc1ccccc1S(=O)(=O)O` here?
A: The outcome was “inactive”.

Q: `OCCCCC(O)CO` (centres undefined) was tested. Which outcome did it give?
A: Its outcome is “inactive”.

Q: Which outcome does the source give for `C[C@H](CCC(=O)NCC(=O)O)[C@H]1CC[C@H]2[C@@H]3[C@H](O)C[C@@H]4C[C@H](O)CC[C@]4(C)[C@H]3C[C@H](O)[C@]12C` here?
A: The outcome was “inactive”.

Q: How did the outcome turn out when `Cc1cc(C)nc(NS(=O)(=O)c2ccc(N)cc2)n1` was run?
A: Its outcome is “inactive”.
